Bioassay records (PubChem)
PLC-gamma1 inh – inhibitors of human phospholipase C gamma1; P19174; purified PLC-gamma1, fluorogenic substrate, fluorescence; inhibition, % at 12.2 µM; 0.84% of 370,000 active; in the data active = inhibition above about 9.5%
Rce1 inh – inhibitors of yeast Ras-converting enzyme. Q03530. 0.27% of 290,000 active. AID 2563. calls only. yeast membranes, quenched prenylated peptide cleavage fluorescence;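 active = fall in fluorescence gain of 50% or more versus controls, with final raw signal at or below 3038400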
ADAM17 inh – inhibitors of human ADAM17; P78536; recombinant ADAM17, EDANS/DABCYL FRET peptide cleavage; inhibition, % at 6.95 µM; 0.83% of 370,000 active; AID 720648;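 active = inhibition above the mean of compounds lying between control limits plus 3 SD, set per campaign, cut at about 8.5% in these data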
ADAM10 inh – ADAM10 inhibition, QFRET primary screen; O14672; recombinant ADAM10, EDANS/DABCYL FRET peptide cleavage, 3 h; inhibition, % at 7 µM; 0.62% of 370,000 active;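 active = inhibition above a per-campaign cutoff equal to the mean of compounds falling between control-based bounds plus 3 SD, cut at about 20% in these data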
PLC-beta3 inh – blocks human PLC-beta3 enzyme activity; inhibition, % at 12.2 µM; Purified PLC-beta3, fluorogenic substrate, fluorescence; 0.18% of 370,000 active
PLCgamma1 ctr – counter-screen for PLC-beta3 inhibitors: inhibitors of human PLC-gamma1 | shares compounds with PLC-gamma1 inh | purified PLC-gamma1, fluorogenic substrate, fluorescence | inhibition, % at 12.3 µM | 3.1% of 3,300 active; in the data active = inhibition above about 9.5%
PLCb3 confirm – human PLC-beta3 inhibition, confirmation; shares compounds with PLC-gamma1 inh; purified PLC-beta3, fluorogenic substrate fluorescence; inhibition, % at 12.3 µM; 1% of 3,300 active
A number is an active result; - = inactive; . = not tested or not shown. In the library only some 2.1% were active in any assay of this set; here they are far more common. Cut-off read from the data, not from the text of the source, unless noted: active = inhibition above about 11%; inactive = the rest.

SMILES	PLC-gamma1 inh	Rce1 inh	ADAM17 inh	ADAM10 inh	PLC-beta3 inh	PLCgamma1 ctr	PLCb3 confirm
Cc1cc(N2CCNC[C@H]2C)ccc1N1CCN(Cc2ccccc2)[C@H](C)C1	-	.	-	-	-	.	.
c1cncc(CN2CCN(c3cc(-c4cnc5ccccc5c4)nc4ccnn34)CC2)c1	-	.	-	-	-	.	.
Cc1cccc(NC2=CC(=O)CC(C)(C)C2)c1C	9.8	-	-	-	-	-	-
Brc1cccc(CSc2nnc(-c3ccncc3)o2)c1	-	-	-	-	-	.	.
Cc1ccccc1NC(=O)N1CCCC(c2nc(-c3ccc(C(C)C)cc3)no2)C1 (stereo unspecified)	10	-	-	-	-	-	-
CCN(CC)S(=O)(=O)c1ccc(F)cc1	10.9	-	-	-	-	-	-
CC(C)NC(=O)C1(C)CCN1Cc1ccc(Cl)cc1 (stereo unspecified)	-	.	-	-	-	.	.
COc1ccc(-c2cc(N)n(S(=O)(=O)c3ccc(C)cc3)n2)c(OC)c1	-	-	-	-	-	.	.
COC(=O)[C@]12C[C@H](CC(=O)NCCCN3CCCC3=O)C(=O)N(Cc3ccc4c(c3)OCO4)C1=C[C@H](C(C)(C)C)O[C@@H]2C	-	.	-	-	-	.	.
CCCN(C(=O)CCNC(=O)Cn1cnc2ccccc2c1=O)c1cccc(C)c1	11	-	-	-	-	-	-
CCc1ccc(NC(=O)C(=O)NCCN2CCN(S(C)(=O)=O)CC2)cc1	11.6	-	-	-	-	-	-
CCOC(=O)N1C(=O)C[C@](Sc2ccc(OC)cc2)(C(=O)N2CCCC2)[C@H]1c1ccc(OC)cc1	-	.	-	-	-	.	.
NS(=O)(=O)c1cccc(NS(=O)(=O)c2ccc(/C=C/C(=O)OCC(=O)c3ccc(Br)cc3)cc2)c1	-	-	-	-	-	.	.
COc1ccccc1C(=O)COC(=O)/C=C/c1ccccc1	9.6	-	-	-	-	-	-
Cc1nc(-c2cccc(NC(=O)c3ccc(-n4cccn4)cc3)c2)cs1	-	.	-	-	-	.	.
CC1=C(C(=O)OCc2ccccc2)C(c2ccc(-c3ccccc3)cc2)NC(=O)N1CCCCCC(=O)O (stereo unspecified)	-	.	-	-	-	.	.
COC(=O)[C@]12C[C@H](CC(=O)NCCCN3CCCC3=O)C(=O)N(Cc3ccccc3)C1=C[C@H](COCc1ccccc1)O[C@@H]2C	-	.	-	-	-	.	.
Cc1ccnc(NC(=O)C23CC4CC(CC(C4)C2)C3)c1	-	-	-	-	11	-	-
COC(=O)c1cccc(NC(=O)Cn2cnc3c2c(=O)n(C)c(=O)n3C)c1	-	-	-	-	-	.	.
CCOC(=O)c1sc(N)c(C#N)c1CSc1nc2ccc(OCC)cc2[nH]1	12.8	-	-	-	-	-	-
O=C(NCC(=O)N1CCc2ccccc2C1)c1ccc(Cl)cc1Cl	11.8	-	-	-	-	-	-
CSCCC(NC(=O)c1ccc(Cl)cc1Cl)C(=O)N1CCN(C(=O)c2ccccc2)CC1 (stereo unspecified)	11	.	-	-	-	-	-
O=[N+]([O-])c1ncn(Cc2ccccc2Cl)n1	-	-	-	-	13	-	-
O=c1cc(SCc2ccccc2)nc[nH]1	12.2	.	-	-	-	-	-
O=C(CCC1CCCC1)Nc1ccon1	12.0	-	-	-	-	-	-
SMILES	PLC-gamma1 inh	Rce1 inh	ADAM17 inh	ADAM10 inh	PLC-beta3 inh	PLCgamma1 ctr	PLCb3 confirm
O=C(NC(C(=O)N/N=C/c1ccncc1)c1n[nH]c(=O)c2ccccc12)c1ccccc1 (stereo unspecified)	-	-	-	-	-	.	.
CC(=O)Nc1ccc(SCC(=O)N(C)C2CCS(=O)(=O)C2)cc1 (stereo unspecified)	-	-	-	-	-	.	.
O=C(NC(=O)c1cnccc1C(F)(F)F)Nc1ccccc1	-	-	-	-	-	.	.
Cc1cc(NC(=O)COc2ccc(Cl)cc2Cl)n(-c2ccccc2)n1	-	-	-	-	-	.	.
CC1CCCCN1S(=O)(=O)c1ccc(N(C(=O)c2cnccn2)C(C(=O)NC2CCCCC2)c2cccs2)cc1 (stereo unspecified)	12.4	-	-	-	-	-	-
O=C(Nc1ccc(Cl)cc1F)c1cc(S(=O)(=O)N2CCCCC2)ccc1F	12	-	-	-	-	-	-
CCO[C@H]1OC(C(=O)N2CCN(Cc3ccc4c(c3)OCO4)CC2)=C[C@@H](c2csc3ccccc23)[C@@H]1CCCO	-	-	-	-	11	-	-
COC(=O)[C@]12C[C@H](CC(=O)NCCCCc3ccccc3)C(=O)N(Cc3ccco3)C1=C[C@H](C1CCCC1)O[C@@H]2C	-	.	-	-	-	.	.
